# Source: publication PMC7862700, “An all-to-all approach to the identification of sequence-specific readers for epigenetic DNA modifications on cytosine”
# What was measured:
# Test in all cases: DAPPL (digital affinity profiling via proximity ligation, sequencing); 10 mM Tris-HCl pH 7.5, 50 mM NaCl, 1 mM DTT, 4% glycerol, room temperature, 30 min; GST-TFs on glutathione beads, 16-mer random dsDNA library, 0.1% formaldehyde crosslink after washing; high values mean tight binding
# FLI1 = target: T1, FLI1 (Homo sapiens, UniProt Q01543 1-452); details: protein: recombinant; tags: N-terminal GST; dsDNA, one strand shown
# T1 sequence: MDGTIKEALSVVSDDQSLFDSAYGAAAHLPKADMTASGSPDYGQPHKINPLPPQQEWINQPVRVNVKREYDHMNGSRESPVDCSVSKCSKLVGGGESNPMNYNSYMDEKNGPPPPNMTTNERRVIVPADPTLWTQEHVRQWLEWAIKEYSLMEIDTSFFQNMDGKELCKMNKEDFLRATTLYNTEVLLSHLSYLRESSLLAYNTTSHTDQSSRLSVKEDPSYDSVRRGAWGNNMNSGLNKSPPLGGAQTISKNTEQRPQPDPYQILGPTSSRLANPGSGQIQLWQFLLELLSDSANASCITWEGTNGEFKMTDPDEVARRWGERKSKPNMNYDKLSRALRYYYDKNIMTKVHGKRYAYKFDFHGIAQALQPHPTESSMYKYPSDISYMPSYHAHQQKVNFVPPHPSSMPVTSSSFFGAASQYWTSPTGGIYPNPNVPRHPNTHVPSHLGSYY
# In short: (§1)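 In yeast, human transcription factors were expressed with a GST fusion, then pulled down on glutathione beads and given DNA barcodes. Pooled with a tag-only sample, they were exposed to 200 nmole of a 16-mer random double-stranded DNA library (Tris/NaCl/DTT/glycerol buffer, room temperature, 30 min), washed, crosslinked with 0.1% formaldehyde, proximity-ligated using BsaI/T4 ligase for 1 h at 37 °C, PCR-amplified and read on an Illumina NextSeq500. Each hexamer's frequency of reads for a factor, divided by the matching frequency for the tag-only sample, gives the binding signal.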
# ELK1 = target: T2, ELK1 (Homo sapiens, UniProt P19419 1-428); details: protein: recombinant; tags: N-terminal GST; dsDNA, one strand shown
# T2 sequence: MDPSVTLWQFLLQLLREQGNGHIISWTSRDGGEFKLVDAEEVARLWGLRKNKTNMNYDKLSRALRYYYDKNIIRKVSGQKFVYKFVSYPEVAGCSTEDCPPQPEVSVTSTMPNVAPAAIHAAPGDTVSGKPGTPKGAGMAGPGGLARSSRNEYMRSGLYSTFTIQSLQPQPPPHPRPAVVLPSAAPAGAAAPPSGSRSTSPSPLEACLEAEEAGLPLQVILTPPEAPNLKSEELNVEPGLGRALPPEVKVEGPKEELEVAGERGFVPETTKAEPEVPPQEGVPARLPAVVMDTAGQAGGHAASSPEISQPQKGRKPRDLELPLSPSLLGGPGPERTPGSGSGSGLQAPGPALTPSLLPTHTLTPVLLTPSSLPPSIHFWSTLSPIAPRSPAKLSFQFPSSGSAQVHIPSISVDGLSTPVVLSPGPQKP
# In short: as §1
# GABPA = target: T3, GABPA (Homo sapiens, UniProt Q06546 1-454); details: protein: recombinant; tags: N-terminal GST; dsDNA, one strand shown
# T3 sequence: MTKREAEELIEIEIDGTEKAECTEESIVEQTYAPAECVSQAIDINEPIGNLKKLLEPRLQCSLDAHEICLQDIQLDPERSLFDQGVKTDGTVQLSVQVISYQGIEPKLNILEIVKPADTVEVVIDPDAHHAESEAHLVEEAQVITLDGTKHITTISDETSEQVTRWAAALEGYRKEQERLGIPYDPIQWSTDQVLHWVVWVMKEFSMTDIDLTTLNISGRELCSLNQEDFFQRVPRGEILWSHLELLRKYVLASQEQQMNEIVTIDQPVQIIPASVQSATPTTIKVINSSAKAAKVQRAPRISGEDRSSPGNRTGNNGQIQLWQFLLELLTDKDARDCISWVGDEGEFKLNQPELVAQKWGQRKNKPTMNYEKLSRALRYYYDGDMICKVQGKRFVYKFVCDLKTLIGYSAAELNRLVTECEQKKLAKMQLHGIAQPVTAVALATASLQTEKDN
# In short: as §1
# ERG = target: T4, ERG (Homo sapiens, UniProt P11308 1-479); details: protein: recombinant; tags: N-terminal GST; dsDNA, one strand shown
# T4 sequence: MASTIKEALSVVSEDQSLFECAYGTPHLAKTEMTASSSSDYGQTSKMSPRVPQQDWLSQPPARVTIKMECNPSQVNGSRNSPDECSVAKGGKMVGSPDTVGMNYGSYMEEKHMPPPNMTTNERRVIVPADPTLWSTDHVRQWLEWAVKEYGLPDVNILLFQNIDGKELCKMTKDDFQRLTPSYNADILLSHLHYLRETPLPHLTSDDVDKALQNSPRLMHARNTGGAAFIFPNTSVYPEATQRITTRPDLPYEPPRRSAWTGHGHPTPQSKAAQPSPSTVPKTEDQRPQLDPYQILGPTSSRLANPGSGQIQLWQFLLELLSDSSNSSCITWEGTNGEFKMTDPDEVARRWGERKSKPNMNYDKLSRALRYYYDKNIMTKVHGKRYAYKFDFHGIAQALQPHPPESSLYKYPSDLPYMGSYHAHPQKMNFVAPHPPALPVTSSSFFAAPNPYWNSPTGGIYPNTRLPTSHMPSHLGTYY
# In short: as §1
# ELF1 = ELF1 (Homo sapiens, UniProt P32519 1-619); details: protein: recombinant; tags: N-terminal GST; dsDNA, one strand shown
# In short: as §1
# EHF = target: T5, EHF (Homo sapiens, UniProt Q9NZC4 1-300); details: protein: recombinant; tags: N-terminal GST; dsDNA, one strand shown
# T5 sequence: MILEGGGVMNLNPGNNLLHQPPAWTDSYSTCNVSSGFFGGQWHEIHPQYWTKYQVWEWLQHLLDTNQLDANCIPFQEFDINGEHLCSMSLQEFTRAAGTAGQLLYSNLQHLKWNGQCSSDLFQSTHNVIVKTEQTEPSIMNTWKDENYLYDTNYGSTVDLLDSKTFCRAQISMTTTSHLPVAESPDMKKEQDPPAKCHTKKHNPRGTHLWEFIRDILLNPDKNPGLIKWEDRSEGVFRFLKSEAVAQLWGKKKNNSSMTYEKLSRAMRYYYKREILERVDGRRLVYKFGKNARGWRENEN
# In short: as §1
# SPI1 = SPI1 (Homo sapiens, UniProt P17947 1-270); details: protein: recombinant; tags: N-terminal GST; dsDNA, one strand shown
# In short: as §1
# SPIB = SPIB (Homo sapiens, UniProt Q01892 1-262); details: protein: recombinant; tags: N-terminal GST; dsDNA, one strand shown
# In short: as §1
# ELK3 = target: T6, ELK3 (Homo sapiens, UniProt P41970 1-407); details: protein: recombinant; tags: N-terminal GST; dsDNA, one strand shown
# T6 sequence: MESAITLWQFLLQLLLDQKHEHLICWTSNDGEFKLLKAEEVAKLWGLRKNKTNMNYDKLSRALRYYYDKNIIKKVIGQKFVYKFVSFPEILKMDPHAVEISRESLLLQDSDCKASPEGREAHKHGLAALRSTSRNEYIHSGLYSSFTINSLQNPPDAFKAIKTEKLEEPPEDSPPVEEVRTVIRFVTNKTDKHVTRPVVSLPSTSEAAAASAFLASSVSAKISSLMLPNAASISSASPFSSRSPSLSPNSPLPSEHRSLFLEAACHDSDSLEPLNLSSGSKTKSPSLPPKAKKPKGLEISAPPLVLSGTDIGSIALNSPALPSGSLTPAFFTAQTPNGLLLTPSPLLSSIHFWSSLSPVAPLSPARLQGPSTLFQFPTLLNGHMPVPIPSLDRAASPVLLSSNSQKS
# In short: as §1
# FEV = target: T7, FEV (Homo sapiens, UniProt Q99581 1-238); details: protein: recombinant; tags: N-terminal GST; dsDNA, one strand shown
# T7 sequence: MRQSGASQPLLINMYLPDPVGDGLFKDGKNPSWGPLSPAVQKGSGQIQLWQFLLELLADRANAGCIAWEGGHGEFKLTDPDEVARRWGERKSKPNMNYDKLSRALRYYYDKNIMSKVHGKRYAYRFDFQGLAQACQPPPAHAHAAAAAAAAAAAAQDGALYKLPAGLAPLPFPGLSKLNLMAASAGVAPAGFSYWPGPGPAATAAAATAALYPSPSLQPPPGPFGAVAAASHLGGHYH
# In short: as §1
# ETV5 = ETV5 (Homo sapiens, UniProt P41161 1-510); details: protein: recombinant; tags: N-terminal GST; dsDNA, one strand shown
# In short: as §1
# HSF1 = HSF1 (Homo sapiens, UniProt Q00613 1-529); details: protein: recombinant; tags: N-terminal GST; chain copies: 3; dsDNA, one strand shown
# In short: as §1
# SPIC = target: T8, SPIC (Homo sapiens, UniProt Q8N5J4 1-248); details: protein: recombinant; tags: N-terminal GST; dsDNA, one strand shown
# T8 sequence: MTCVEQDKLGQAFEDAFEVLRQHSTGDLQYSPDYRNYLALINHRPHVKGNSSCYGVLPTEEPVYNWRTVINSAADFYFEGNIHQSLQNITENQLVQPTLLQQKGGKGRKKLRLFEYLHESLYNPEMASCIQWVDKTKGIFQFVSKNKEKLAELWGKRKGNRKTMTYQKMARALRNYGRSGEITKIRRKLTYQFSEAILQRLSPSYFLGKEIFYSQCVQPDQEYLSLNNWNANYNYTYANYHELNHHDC
# In short: as §1
# ELF4 = ELF4 (Homo sapiens, UniProt Q99607 1-663); details: protein: recombinant; tags: N-terminal GST; dsDNA, one strand shown
# In short: as §1
# ELK4 = target: T9, ELK4 (Homo sapiens, UniProt P28324-2 1-405); details: protein: recombinant; tags: N-terminal GST; dsDNA, one strand shown
# T9 sequence: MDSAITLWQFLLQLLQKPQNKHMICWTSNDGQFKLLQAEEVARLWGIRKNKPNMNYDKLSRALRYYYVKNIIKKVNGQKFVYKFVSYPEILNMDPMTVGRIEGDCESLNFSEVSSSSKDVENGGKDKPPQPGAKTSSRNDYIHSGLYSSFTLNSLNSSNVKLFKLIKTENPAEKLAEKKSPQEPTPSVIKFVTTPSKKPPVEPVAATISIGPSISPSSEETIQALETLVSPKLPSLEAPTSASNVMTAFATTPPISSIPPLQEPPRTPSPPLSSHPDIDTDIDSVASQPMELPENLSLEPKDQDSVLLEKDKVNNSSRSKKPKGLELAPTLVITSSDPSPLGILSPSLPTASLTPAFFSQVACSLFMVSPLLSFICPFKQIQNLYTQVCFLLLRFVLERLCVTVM
# In short: as §1
# ETV2 = target: T10, ETV2 (Homo sapiens, UniProt O00321 1-342); details: protein: recombinant; tags: N-terminal GST; dsDNA, one strand shown
# T10 sequence: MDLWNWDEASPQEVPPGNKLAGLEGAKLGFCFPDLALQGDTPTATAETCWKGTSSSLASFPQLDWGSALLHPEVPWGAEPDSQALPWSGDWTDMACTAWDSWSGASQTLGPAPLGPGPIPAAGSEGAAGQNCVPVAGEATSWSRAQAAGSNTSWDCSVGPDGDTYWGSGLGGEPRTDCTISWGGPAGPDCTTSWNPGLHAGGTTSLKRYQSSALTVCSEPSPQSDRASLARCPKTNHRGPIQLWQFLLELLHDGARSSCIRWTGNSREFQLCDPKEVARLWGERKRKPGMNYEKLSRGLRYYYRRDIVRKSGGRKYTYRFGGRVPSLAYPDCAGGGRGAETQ
# In short: as §1
# ELF3 = target: T11, ELF3 (Homo sapiens, UniProt P78545 1-371); details: protein: recombinant; tags: N-terminal GST; dsDNA, one strand shown
# T11 sequence: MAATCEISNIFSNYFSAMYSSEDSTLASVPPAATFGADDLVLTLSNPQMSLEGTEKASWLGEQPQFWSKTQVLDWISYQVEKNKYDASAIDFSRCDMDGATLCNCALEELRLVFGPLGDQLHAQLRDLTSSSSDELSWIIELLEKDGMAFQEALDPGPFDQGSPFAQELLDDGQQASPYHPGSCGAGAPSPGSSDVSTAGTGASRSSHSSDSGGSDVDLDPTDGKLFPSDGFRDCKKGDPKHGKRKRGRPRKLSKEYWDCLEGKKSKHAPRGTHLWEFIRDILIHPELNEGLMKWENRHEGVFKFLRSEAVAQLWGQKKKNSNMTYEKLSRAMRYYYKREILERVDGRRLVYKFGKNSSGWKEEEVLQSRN
# In short: as §1
# CRX = CRX (Homo sapiens, UniProt O43186 1-299); details: protein: recombinant; tags: N-terminal GST; dsDNA, one strand shown
# In short: as §1
# ETV1 = ETV1 (Homo sapiens, UniProt P50549 1-477); details: protein: recombinant; tags: N-terminal GST; dsDNA, one strand shown
# In short: as §1
# Sequence of CRX (O43186 whole entry): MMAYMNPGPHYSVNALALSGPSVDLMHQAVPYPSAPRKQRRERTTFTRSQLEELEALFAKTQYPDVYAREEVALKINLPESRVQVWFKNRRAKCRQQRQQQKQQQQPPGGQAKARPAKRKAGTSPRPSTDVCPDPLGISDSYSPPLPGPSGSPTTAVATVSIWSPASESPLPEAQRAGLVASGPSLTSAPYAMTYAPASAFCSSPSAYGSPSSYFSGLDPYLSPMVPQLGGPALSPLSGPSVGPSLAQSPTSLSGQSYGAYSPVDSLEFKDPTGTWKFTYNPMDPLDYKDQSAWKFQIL
# Sequence of ETV1 (P50549 whole entry): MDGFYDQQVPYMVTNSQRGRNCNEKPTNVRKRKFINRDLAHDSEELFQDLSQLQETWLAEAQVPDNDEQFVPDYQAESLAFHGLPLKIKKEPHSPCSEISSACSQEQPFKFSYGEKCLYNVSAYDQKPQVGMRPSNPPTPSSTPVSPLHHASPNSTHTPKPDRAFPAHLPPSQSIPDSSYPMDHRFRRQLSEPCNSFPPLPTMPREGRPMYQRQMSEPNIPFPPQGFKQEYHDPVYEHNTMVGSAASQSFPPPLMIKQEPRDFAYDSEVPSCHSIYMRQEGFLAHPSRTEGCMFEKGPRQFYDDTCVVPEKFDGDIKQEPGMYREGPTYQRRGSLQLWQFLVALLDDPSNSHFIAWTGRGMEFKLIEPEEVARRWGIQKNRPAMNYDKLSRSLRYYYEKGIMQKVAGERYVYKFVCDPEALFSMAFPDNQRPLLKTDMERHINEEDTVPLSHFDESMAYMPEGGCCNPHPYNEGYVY
# Sequence of ELF4 (Q99607 whole entry): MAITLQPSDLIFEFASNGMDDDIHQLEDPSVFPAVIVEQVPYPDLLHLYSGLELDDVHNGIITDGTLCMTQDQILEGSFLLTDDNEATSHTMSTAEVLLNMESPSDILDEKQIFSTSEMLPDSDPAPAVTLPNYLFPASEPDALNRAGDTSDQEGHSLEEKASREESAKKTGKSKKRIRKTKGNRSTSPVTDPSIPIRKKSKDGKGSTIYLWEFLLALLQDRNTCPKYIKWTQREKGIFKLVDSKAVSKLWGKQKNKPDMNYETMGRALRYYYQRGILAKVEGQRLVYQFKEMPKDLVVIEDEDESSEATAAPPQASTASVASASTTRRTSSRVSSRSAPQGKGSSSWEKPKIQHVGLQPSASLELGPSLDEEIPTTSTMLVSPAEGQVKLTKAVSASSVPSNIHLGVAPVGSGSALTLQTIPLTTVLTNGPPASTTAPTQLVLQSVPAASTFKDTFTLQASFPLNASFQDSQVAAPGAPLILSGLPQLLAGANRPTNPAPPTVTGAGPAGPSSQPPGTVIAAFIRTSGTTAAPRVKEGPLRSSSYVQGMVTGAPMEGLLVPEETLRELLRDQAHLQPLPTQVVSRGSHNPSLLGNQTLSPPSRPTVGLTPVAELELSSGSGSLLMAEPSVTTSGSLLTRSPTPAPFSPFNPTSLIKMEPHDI
# Sequence of ELF1 (P32519 whole entry): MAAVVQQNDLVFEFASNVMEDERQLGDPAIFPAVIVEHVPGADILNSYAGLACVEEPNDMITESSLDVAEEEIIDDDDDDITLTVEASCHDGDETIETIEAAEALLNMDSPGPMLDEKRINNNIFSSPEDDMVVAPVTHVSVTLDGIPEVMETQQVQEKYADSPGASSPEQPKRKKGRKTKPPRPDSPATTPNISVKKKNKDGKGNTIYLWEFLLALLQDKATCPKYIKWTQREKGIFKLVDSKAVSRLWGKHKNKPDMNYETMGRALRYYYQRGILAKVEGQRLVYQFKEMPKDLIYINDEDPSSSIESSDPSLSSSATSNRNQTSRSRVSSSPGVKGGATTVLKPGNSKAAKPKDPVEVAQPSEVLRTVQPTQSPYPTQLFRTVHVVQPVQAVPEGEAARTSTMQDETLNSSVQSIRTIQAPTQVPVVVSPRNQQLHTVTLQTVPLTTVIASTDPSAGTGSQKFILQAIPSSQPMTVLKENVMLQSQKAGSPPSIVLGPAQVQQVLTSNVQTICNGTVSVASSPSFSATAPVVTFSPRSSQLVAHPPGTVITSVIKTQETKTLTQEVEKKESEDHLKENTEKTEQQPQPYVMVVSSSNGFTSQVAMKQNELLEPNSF
# Sequence of HSF1 (Q00613 whole entry): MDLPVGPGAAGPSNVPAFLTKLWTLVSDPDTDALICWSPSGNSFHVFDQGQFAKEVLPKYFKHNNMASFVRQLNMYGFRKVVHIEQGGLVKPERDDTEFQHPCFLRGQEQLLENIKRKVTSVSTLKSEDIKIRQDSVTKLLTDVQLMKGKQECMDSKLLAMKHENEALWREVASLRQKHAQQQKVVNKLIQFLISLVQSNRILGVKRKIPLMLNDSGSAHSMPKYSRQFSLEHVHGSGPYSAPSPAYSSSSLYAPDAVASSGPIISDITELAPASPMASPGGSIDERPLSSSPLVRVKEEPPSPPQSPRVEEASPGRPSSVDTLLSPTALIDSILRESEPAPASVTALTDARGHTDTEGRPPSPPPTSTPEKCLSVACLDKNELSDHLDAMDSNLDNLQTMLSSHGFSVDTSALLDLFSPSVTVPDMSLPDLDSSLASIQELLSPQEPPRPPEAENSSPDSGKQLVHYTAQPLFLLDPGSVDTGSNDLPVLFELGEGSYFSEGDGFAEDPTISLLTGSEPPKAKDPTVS
# Sequence of ETV5 (P41161 whole entry): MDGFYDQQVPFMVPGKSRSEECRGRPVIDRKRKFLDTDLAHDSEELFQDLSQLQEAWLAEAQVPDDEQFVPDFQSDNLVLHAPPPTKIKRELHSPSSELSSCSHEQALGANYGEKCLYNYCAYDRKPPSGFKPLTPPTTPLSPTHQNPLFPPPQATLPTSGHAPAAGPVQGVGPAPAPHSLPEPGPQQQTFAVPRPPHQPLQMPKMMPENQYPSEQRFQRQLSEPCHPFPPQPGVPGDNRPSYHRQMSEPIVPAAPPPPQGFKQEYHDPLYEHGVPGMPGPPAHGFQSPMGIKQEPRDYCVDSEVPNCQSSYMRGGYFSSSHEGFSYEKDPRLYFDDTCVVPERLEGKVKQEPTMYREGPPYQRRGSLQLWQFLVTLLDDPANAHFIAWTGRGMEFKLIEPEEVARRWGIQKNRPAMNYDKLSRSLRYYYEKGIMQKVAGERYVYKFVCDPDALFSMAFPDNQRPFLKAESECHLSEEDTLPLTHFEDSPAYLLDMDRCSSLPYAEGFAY
# Sequence of SPIB (Q01892 whole entry): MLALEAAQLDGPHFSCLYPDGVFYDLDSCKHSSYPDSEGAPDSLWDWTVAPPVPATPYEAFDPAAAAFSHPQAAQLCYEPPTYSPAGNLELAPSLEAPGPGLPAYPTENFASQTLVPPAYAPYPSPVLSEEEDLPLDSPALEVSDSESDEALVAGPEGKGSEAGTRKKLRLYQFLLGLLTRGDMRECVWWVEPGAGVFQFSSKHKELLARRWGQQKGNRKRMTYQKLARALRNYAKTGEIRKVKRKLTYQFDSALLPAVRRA
sequence,measurement,setting,value
TTCTGA,binding signal,FLI1,"1.37 fold enrichment (6-mer frequency, TF over GST control)"
same,binding signal,ELK1,"1.39 fold enrichment (6-mer frequency, TF over GST control)"
same,binding signal,GABPA,"1.27 fold enrichment (6-mer frequency, TF over GST control)"
same,binding signal,ERG,"1.31 fold enrichment (6-mer frequency, TF over GST control)"
same,binding signal,ELF1,"1.27 fold enrichment (6-mer frequency, TF over GST control)"
same,binding signal,EHF,"1.32 fold enrichment (6-mer frequency, TF over GST control)"
same,binding signal,SPI1,"1.21 fold enrichment (6-mer frequency, TF over GST control)"
same,binding signal,SPIB,"1.32 fold enrichment (6-mer frequency, TF over GST control)"
same,binding signal,ELK3,"1.38 fold enrichment (6-mer frequency, TF over GST control)"
same,binding signal,FEV,"1.22 fold enrichment (6-mer frequency, TF over GST control)"
same,binding signal,ETV5,"1.23 fold enrichment (6-mer frequency, TF over GST control)"
same,binding signal,HSF1,"1.48 fold enrichment (6-mer frequency, TF over GST control)"
same,binding signal,SPIC,"1.03 fold enrichment (6-mer frequency, TF over GST control)"
same,binding signal,ELF4,"1.45 fold enrichment (6-mer frequency, TF over GST control)"
same,binding signal,ELK4,"1.4 fold enrichment (6-mer frequency, TF over GST control)"
same,binding signal,ETV2,"1.23 fold enrichment (6-mer frequency, TF over GST control)"
same,binding signal,ELF3,"1.13 fold enrichment (6-mer frequency, TF over GST control)"
same,binding signal,CRX,"1.41 fold enrichment (6-mer frequency, TF over GST control)"
same,binding signal,ETV1,"1.27 fold enrichment (6-mer frequency, TF over GST control)"
